Source: PubChem BioAssay (National Center for Advancing Translational Sciences (NCATS))
Shown are actives, neighbours in structure and some others; about 1.7% of the full set was active somewhere.
KCNH2 3.1 inh: KCNH2 3.1 (human) potassium channel inhibition; U2OS KCNH2 3.1, thallium flux FluxOr; active compounds read low; activity change, % (tested at about 1.8 µM); 340,000 tested, 0.95% active;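 active = maximum activity change below -70%; inconclusive = maximum activity change from -70% to -50%; inactive = maximum activity change above -50%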;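 note: thallium influx rate constant from kinetic fluorescence after stimulation buffer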
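Kinetic fluorescence (2 min after stimulation buffer) measures Tl+ influx through KCNH2 3.1 expressed by viral transduction in U2OS cells; the rate constant is normalized against DMSO controls serving as positive and negative references.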
Giardia kill: kills Giardia lamblia; AID 540267; activity change, % at 7.66 µM, hits read low; Giardia lamblia trophozoite viability; 340,000 tested, 0.15% active; in the data active = activity change below about -80%; inconclusive = between about -30% and that limit;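 note: parasites exposed to compound for two days anaerobically before the ATP read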
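Giardia trophozoites, 100 cells per well, were exposed to compounds for 48 hrs at 37 deg C under anaerobic conditions; viability was then read as ATP content by bioluminescence after 15-30 min at room temperature.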
FBPA coupling cs: counter-screen for Giardia aldolase inhibitors: coupling enzyme system; activity change, negative = inhibition, % at 58.2 µM, hits read low; AID 2472; coupling enzyme system counterscreen, AmpLite Red fluorescence; 290,000 tested, 0.67% active; in the data active = activity change below about -30%
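First, compound is pin-transferred into glyceraldehyde-3-phosphate coupling-enzyme reagent at 57.5 uM final and held 10 min at RT. Next, substrate, coupling system and AmpLite Red are added. After 20 min RT, fluorescence (525/598 nm) is read.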
hERG WT inh: KCNH2 (human, wildtype) channel inhibition | 340,000 tested, 0.37% active | U2OS, BacMam KCNH2, thallium flux FluxOr; active compounds read low | AID 720551 | activity change, % at 1.84 µM | Q12809;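 active = maximum activity change below -70%; inconclusive = maximum activity change between -70% and -50%; inactive = maximum activity change above -50%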
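U2OS cells transduced with wild-type KCNH2 virus are loaded with FluxOr dye for 45 min, and thallium flux is measured in kinetic reads before and after stimulation buffer. Rate constants are normalized to DMSO controls.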
USP1-UAF1 inh: inhibitors of human USP1/UAF1 deubiquitinase. O94782. recombinant USP1/UAF1, Ub-Rhodamine cleavage fluorescence. Potency, µM (series often up to 57.1 µM), most hits filed as inhibitors. 390,000 tested, 0.23% active; active = well fitted inhibition curve with a large enough effect; inconclusive = small, poorly fitted or top-dose-only effect; inactive = no such curve, though single readings can be large or run the other way; note: nearly all actives have a fitted effect of over 60% in size
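Step one: compound is pinned into 1nM USP1/UAF1 in HEPES pH 7.8 buffer with TCEP. Step two: 15 min room-temperature incubation. Step three: Ub-Rho (150nM final) starts cleavage, tracked by fluorescence over six one-minute reads.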
Casp1 catalase: counter-screen for redox active human caspase-1 inhibitors with catalase; shares compounds with FBPA coupling cs; caspase-1 Ac-WEHD-AFC fluorescence rate, catalase buffer; Potency, µM (titrated, usually from 57.5 µM), most hits filed as inhibitors; 30 tested, under 10 active; AID 888
Casp1 confirm: blocks human caspase-1 activity in concentration-response. Potency, µM (titrated, usually from 57.5 µM), actives largely listed as inhibitors. purified caspase-1, fluorogenic substrate cleavage. AID 896. shares compounds with FBPA coupling cs. 60 tested, 20% active
CASP7 inh CRC: confirmation of allosteric or competitive inhibitors of human caspase-7. shares compounds with FBPA coupling cs. recombinant caspase-7, fluorogenic substrate cleavage. Potency, µM (titrated, usually from 57.5 µM), most hits filed as inhibitors. 60 tested, under 10 active. AID 897; active = well fitted inhibition curve with a large enough effect in the main read-out, with a control signal flat, not every such curve was filed as active; inconclusive = small, poorly fitted or top-dose-only effect, or a change in a side signal; inactive = no such curve, though single readings can be large or run the other way
CASP7 redox cys: counter-screen for redox active caspase-7 inhibitors: cysteine buffer; shares compounds with FBPA coupling cs; caspase-7 enzyme with cysteine, fluorogenic substrate, redox counterscreen; Potency, µM (titrated, usually from 57.5 µM), actives largely listed as inhibitors; 60 tested, under 10 active
CASP7 redox cat: caspase-7 inhibition with catalase present; shares compounds with FBPA coupling cs; Caspase-7 Ac-DEVD-AFC fluorescence rate, catalase buffer; Potency, µM (titrated, usually from 57.5 µM), actives largely listed as inhibitors; 30 tested, under 10 active
CASP1 redox cys: counter-screen for redox active caspase-1 inhibitors: cysteine buffer; recombinant caspase-1, fluorogenic substrate, cysteine buffer; 60 tested, under 10 active; Potency, µM (titrated, usually from 57.5 µM), actives largely listed as inhibitors; AID 929; shares compounds with FBPA coupling cs
Of the large screens only hits and unclear results are named; the others gave an inactive call (follow-up assays come after a bar, where shown). Unless noted, calls come from the whole dose curve; as a rule, active = well fitted inhibition curve with a large enough effect in the main read-out, with a control signal flat; inconclusive = small, poorly fitted or top-dose-only effect, or a change in a side signal; inactive = no such curve, though single readings can be large or run the other way.

CCOc1cc(C(=O)Nc2ccc(S(=O)(=O)Nc3cc(OC)nc(OC)n3)cc2)cc(OCC)c1OCC	none (no result: KCNH2 3.1 inh, Giardia kill, FBPA coupling cs, hERG WT inh)
CCCCCCC(=O)N1CCC(c2nc3c(nnn3Cc3ccccc3Cl)c(=O)[nH]2)CC1	none | Casp1 confirm inactive | CASP7 inh CRC 4µM | CASP7 redox cys 5µM | CASP1 redox cys inactive
Cc1cc2nc(-c3ccc[nH]c3=O)n(Cc3ccc(F)cc3)c2cc1C	none
C#CCCCO/N=C1/[C@H]2O[C@@H]2[C@@H](O)[C@H]2[C@H]1CCn1c(=O)n(-c3ccccc3)c(=O)n12	none (no result: KCNH2 3.1 inh, Giardia kill, hERG WT inh, USP1-UAF1 inh)
Cc1ccc(-c2nc(CS(=O)CC(=O)NC3CC3)c(C)o2)cc1 (configuration not stated)	none (no result: FBPA coupling cs)
O=C1Cc2ccccc2C(=O)N1CCc1ccccc1	FBPA coupling cs -47, USP1-UAF1 inh 5.6µM | Casp1 confirm 6.3µM | CASP7 inh CRC 10µM | CASP7 redox cys inactive | CASP1 redox cys inactive
COc1ccc2c(c1)Cc1sc(NC(=O)c3cccs3)nc1-2	FBPA coupling cs -35, USP1-UAF1 inh inconclusive | Casp1 catalase inconclusive | Casp1 confirm inactive | CASP7 inh CRC inactive | CASP7 redox cys inactive | CASP7 redox cat inactive | CASP1 redox cys inactive
C=CCC(C)(O)c1cccc(C(F)(F)F)c1 (configuration not stated)	none (no result: KCNH2 3.1 inh, Giardia kill, hERG WT inh, USP1-UAF1 inh)
Cc1cccc(NC(=O)CSc2nc3ccccc3c3nc(CCn4cncc4C)nn23)c1	none (no result: KCNH2 3.1 inh, Giardia kill, FBPA coupling cs, hERG WT inh)
Cc1ccc(N2C(=O)[C@@H]3[C@H](C2=O)C2c4ccccc4C=CN2[C@@H]3C(=O)c2ccco2)cc1 (some centres not stated)	FBPA coupling cs -41, USP1-UAF1 inh 16µM | Casp1 confirm 25µM | CASP7 inh CRC inactive | CASP7 redox cys inactive | CASP1 redox cys inconclusive
COc1ccc(Cn2c(=O)[nH]c3cc(C(=O)N4CCN(Cc5ccccc5)CC4)ccc3c2=O)cc1	none | Casp1 catalase inactive | Casp1 confirm inactive | CASP7 inh CRC inconclusive | CASP7 redox cys inconclusive | CASP7 redox cat inconclusive | CASP1 redox cys inactive
O=C(Nc1ccc(N2CCOCC2)cc1N1CCOCC1)c1ccc([N+](=O)[O-])cc1	none
Cc1cc(C)c2c(CC(=O)Nc3c(C(=O)c4ccc(F)cc4)oc4ccccc34)coc2c1	none (no result: KCNH2 3.1 inh, Giardia kill, FBPA coupling cs, hERG WT inh)
O=C(c1ccc(Cl)c(Cl)c1)N(Cc1ccco1)c1ccc(O)cc1	none | Casp1 catalase inactive | Casp1 confirm inactive | CASP7 inh CRC inconclusive | CASP7 redox cys inconclusive | CASP7 redox cat 32µM | CASP1 redox cys inactive
O=C(Nc1ccc(F)cc1)N1CCC(c2nc3c(nnn3Cc3cccc(Cl)c3)c(=O)[nH]2)CC1	none
O=C(COC(=O)c1cc(-c2ccco2)nc2ccccc12)NCc1ccc2c(c1)OCO2	none | Casp1 catalase inconclusive | Casp1 confirm inconclusive | CASP7 inh CRC inconclusive | CASP7 redox cys inactive | CASP7 redox cat inactive | CASP1 redox cys inconclusive
Cc1ccc(N2C(=O)[C@@H]3[C@H](C2=O)C2c4ccccc4C=CN2[C@@H]3C(=O)c2ccco2)c(C)c1 (some centres not stated)	FBPA coupling cs -42, USP1-UAF1 inh 4µM | Casp1 catalase 32µM | Casp1 confirm 25µM | CASP7 inh CRC inconclusive | CASP7 redox cys inactive | CASP7 redox cat inactive | CASP1 redox cys inactive
Cc1ccc(NC(=O)N2CCC(c3nc4c(nnn4Cc4cccc(Cl)c4)c(=O)[nH]3)CC2)cc1	none | Casp1 confirm inactive | CASP7 inh CRC inconclusive | CASP7 redox cys inconclusive | CASP1 redox cys inactive
COc1ccc(C#CC2C=CC(Oc3cc(C)cc(C)c3)C(CO)O2)cc1 (configuration not stated)	none (no result: KCNH2 3.1 inh, Giardia kill, hERG WT inh, USP1-UAF1 inh)
O=c1cnnc(SCCc2ccccc2)[nH]1	none | Casp1 catalase inactive | Casp1 confirm inactive | CASP7 inh CRC inactive | CASP7 redox cys inactive | CASP7 redox cat inactive | CASP1 redox cys inactive
CCc1ccc(CNc2ccc(O)cc2)cc1	FBPA coupling cs -58, USP1-UAF1 inh 28µM | Casp1 confirm inactive | CASP7 inh CRC inactive | CASP7 redox cys inactive | CASP1 redox cys inactive
COc1cc(CN(C(=O)COc2ccc(F)cc2)c2ccccn2)cc(OC)c1OC	none (no result: KCNH2 3.1 inh, Giardia kill, FBPA coupling cs, hERG WT inh)
CCOc1ccccc1NC(=O)COC(=O)Cc1ccsc1	none (no result: FBPA coupling cs)
COc1cc2c(Cc3c4c5c(cc(OC)c(OC)c5c5c(OC)c(OC)ccc35)CCN4C)c3c4c(cc(OC)c(OC)c4c2cc1OC)CCN3C	FBPA coupling cs -33 (no result: KCNH2 3.1 inh, Giardia kill, hERG WT inh, USP1-UAF1 inh) | Casp1 confirm inconclusive | CASP7 inh CRC inactive | CASP7 redox cys inactive | CASP1 redox cys inconclusive
CCOC(=O)C1=C(C)N[C@@]2(O)c3ccccc3C(=O)[C@@]12O	none
